Out of some 5,500 compounds screened, about 2,000 (36%) were called active. About 18% were inconclusive and are not listed. Rule as the data show it: active = normalized growth mostly below about 0.91 (no sharp cut-off); inconclusive = no clear call, values can overlap the other calls; inactive = mostly above about 0.92. Some of the results follow.
Test: chemical genetic growth profiling, strain panel (AID 1159580);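 also: tested at 20 µM; growth read once vehicle control cultures reached saturation at 30 °C; 1 = growth at the plate median or of vehicle wells; lower values mean less growth of the strain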
Conditions: S. cerevisiae deletion strains, growth OD
[1] = locus YAR019C, strain CDC15, hits give low values
[2] = locus YBL105C, strain PKC1, hits give low values
[3] = locus YBR135W, strain CKS1, hits give low values
[4] = locus YBR136W, strain MEC1, hits give low values
[5] = locus YBR160W, strain CDC28, hits give low values
[6] = locus YDL017W, strain CDC7, hits give low values
[7] = locus YDL028C, strain MPS1, hits give low values
[8] = locus YDL101C, strain DUN1, hits give low values
[9] = locus YDL108W, strain KIN28, hits give low values
[10] = locus YDL132W, strain cdc53, hits give low values
[11] = locus YDL214C, strain PRR2, hits give low values
[12] = locus YDR052C, strain DBF4, hits give low values
[13] = locus YDR054C, strain cdc34, hits give low values
[14] = locus YDR226W, strain ADK1, hits give low values
[15] = locus YDR477W, strain SNF1, hits give low values
[16] = locus YER123W, strain YCK3, hits give low values
[17] = locus YER133W, strain GLC7, hits give low values
[18] = locus YFL009W, strain cdc4, hits give low values
[19] = locus YFL029C, strain CAK1, hits give low values
[20] = locus YFR003C, strain YPI1, hits give low values
[21] = locus YFR019W, strain FAB1, hits give low values
[22] = locus YFR028C, strain CDC14, hits give low values
[23] = locus YGR040W, strain KSS1, hits give low values
[24] = locus YGR052W, strain FMP48, hits give low values
[25] = locus YGR092W, strain DBF2, hits give low values
[26] = locus YHR030C, strain SLT2, hits give low values
[27] = locus YHR079C, strain IRE1, hits give low values
[28] = locus YHR082C, strain KSP1, hits give low values
[29] = locus YHR205W, strain SCH9, hits give low values
[30] = locus YIL147C, strain SLN1, hits give low values
[31] = locus YJL095W, strain BCK1, hits give low values
[32] = locus YJL128C, strain PBS2, hits give low values
[33] = locus YJL157C, strain FAR1, hits give low values
[34] = locus YJR016C, strain ILV3, hits give low values
[35] = locus YJR066W, strain TOR1 (second series), hits give low values
[36] = locus YJR066W, strain TOR1, hits give low values
[37] = locus YKL048C, strain ELM1, hits give low values
[38] = locus YKL067W, strain YNK1, hits give low values
[39] = locus YKL101W, strain HSL1, hits give low values
[40] = locus YKL193C, strain SDS22, hits give low values
[41] = locus YKL203C, strain TOR2, hits give low values
[42] = locus YLR113W, strain HOG1, hits give low values
[43] = locus YLR133W, strain CKI1, hits give low values
[44] = locus YLR403W, strain SFP1, hits give low values
[45] = locus YML070W, strain DAK1, hits give low values
[46] = locus YMR001C, strain CDC5, hits give low values
[47] = locus YMR205C, strain PFK2 (second series), hits give low values
[48] = locus YMR277W, strain FCP1, hits give low values
[49] = locus YNL006W, strain LST8, hits give low values
[50] = locus YNL020C, strain ARK1, hits give low values
[51] = locus YNL161W, strain CBK1, hits give low values
[52] = locus YNL183C, strain NPR1, hits give low values
[53] = locus YNL207W, strain RIO2, hits give low values
[54] = locus YNL222W, strain SSU72, hits give low values
[55] = locus YNL307C, strain MCK1 (second series), hits give low values
[56] = locus YOL078W, strain AVO1, hits give low values
[57] = locus YOL136C, strain PFK27, hits give low values
[58] = locus YOR061W, strain CKA2, hits give low values
[59] = locus YOR119C, strain RIO1, hits give low values
[60] = locus YOR231W, strain MKK1, hits give low values
[61] = locus YOR329C, strain SCD5, hits give low values
[62] = locus YPL031C, strain PHO85, hits give low values
[63] = locus YPL153C, strain RAD53, hits give low values
[64] = locus YPL204W, strain HRR25, hits give low values
[65] = locus YPL209C, strain IPL1, hits give low values
[66] = locus YPL256C, strain CLN2, hits give low values
[67] = locus YPR025C, strain CCL1, hits give low values
[68] = locus YPR106W, strain ISR1, hits give low values
[69] = locus YPR111W, strain DBF20, hits give low values
[70] = strain NNK1, hits give low values
[71] = strain TSCII, hits give low values

Measured: normalized growth

Cc1ccc(OCC2SCCN2C(=O)c2ccc(C(F)(F)F)cc2)c([N+](=O)[O-])c1 (configuration not stated)
inactive: [1] 1.01 | [2] 1.01 | [3] 1.01 | [4] 1.02 | [5] 1.01 | [6] 1.03 | [7] 1.02 | [8] 1 | [9] 1.02 | [10] 1 | [11] 0.998 | [12] 1.02 | [13] 0.986 | [14] 1.01 | [15] 0.981 | [16] 0.955 | [17] 0.985 | [18] 1.02 | [19] 1.01 | [20] 1.01 | [21] 0.97 | [22] 1.01 | [23] 1 | [24] 1.12 | [25] 1.02 | [26] 0.984 | [27] 1.01 | [28] 1.09 | [29] 0.998 | [30] 1.02 | [31] 1.01 | [32] 0.979 | [33] 0.994 | [34] 1.01 | [35] 0.927 | [36] 1.06 | [37] 1 | [38] 1 | [39] 0.996 | [40] 1.02 | [41] 1.04 | [42] 0.97 | [43] 1 | [44] 0.997 | [45] 0.982 | [46] 1.01 | [47] 1 | [48] 1.02 | [49] 1.02 | [50] 1 | [51] 1.01 | [52] 1.06 | [53] 1.02 | [54] 1.01 | [55] 0.993 | [56] 1.01 | [57] 0.965 | [58] 0.978 | [59] 1.05 | [60] 0.955 | [61] 1.02 | [62] 0.992 | [63] 0.987 | [64] 0.99 | [65] 1.01 | [66] 0.962 | [67] 1.01 | [68] 1.01 | [69] 1 | [70] 1.03 | [71] 1

Cc1ccccc1C(=O)Oc1ccc(C(F)(F)F)cc1[N+](=O)[O-]
inactive: [1] 0.961 | [2] 0.969 | [3] 0.964 | [4] 0.962 | [5] 0.966 | [6] 0.975 | [7] 0.947 | [8] 0.979 | [9] 0.964 | [10] 0.964 | [11] 0.864 | [12] 0.969 | [13] 0.965 | [14] 0.982 | [15] 0.937 | [16] 0.883 | [17] 0.941 | [18] 0.96 | [19] 0.965 | [20] 0.972 | [21] 0.979 | [22] 0.963 | [23] 0.934 | [24] 0.894 | [25] 0.807 | [27] 0.836 | [28] 0.951 | [29] 0.79 | [30] 0.97 | [31] 0.831 | [32] 0.868 | [33] 0.899 | [34] 0.968 | [35] 0.891 | [36] 0.948 | [37] 0.925 | [38] 0.879 | [39] 0.874 | [40] 0.971 | [41] 0.956 | [43] 0.909 | [44] 0.908 | [45] 0.891 | [46] 0.969 | [47] 0.898 | [48] 0.962 | [49] 0.977 | [50] 0.893 | [51] 0.971 | [52] 0.861 | [53] 0.956 | [54] 0.955 | [55] 0.823 | [56] 0.969 | [57] 0.869 | [58] 0.879 | [59] 1 | [60] 0.827 | [61] 0.964 | [62] 0.917 | [63] 0.917 | [64] 0.882 | [65] 0.967 | [67] 0.959 | [68] 0.955 | [69] 0.912 | [70] 0.941 | [71] 0.96
active: [26] 0.769 | [42] 0.614 | [66] 0.784

Source: PubChem BioAssay AID1159580 (chemical genetic matrix, 2015)
